# Results reported in PubChem BioAssay (Tox21).
# Values without a mark were called inactive. Records with an inconclusive call do not appear. Entries that show only a call come without a potency. Calls of active or inactive are those of the source. Calls follow the shape of the dose curve; as a rule, active = well fitted curve in the direction sought with a large enough effect in the repeat runs; inconclusive = weak or mixed curves; inactive = no such curve, though single readings can be large; an effect the other way counts as inactive or inconclusive.
# Key:
# [1] = Human pregnane X receptor (PXR) small molecule agonists, qHTS cell viability counter screen (AID 1346977); also: nearly all actives have a fitted effect of over 50% in size
# How it was run: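 Fluorescence read-out (CellTiter-Fluor) of viability in PXR-Luc HepG2 cells, multiplexed with the luciferase agonist read. Compounds in DMSO added after 5hr plating; 24hr total exposure at 37C, 5% CO2.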
# [2] = Caspase-3/7 induction in HepG2 cells by small molecules, qHTS assay (AID 1346978); also: nearly all actives have a fitted effect of over 15% in size
# How it was run: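 Wild-type HepG2 cells (2,000/well) were settled 5 h at 37 C, 5% CO2, then exposed to compounds in DMSO for 17 h. Caspase-3/7 activity was read by luminescence 30 min after adding Caspase-Glo 3/7 reagent at room temperature.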
# [3] = Caspase-3/7 induction in CHO-K1 cells by small molecules, qHTS cell viability counter screen (AID 1346979); also: nearly all actives have a fitted effect of over 35% in size
# How it was run: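 CHO-K1 wt, 1,500 cells/well; 5hr pre-incubation 37C/5% CO2; compound pin transfer (DMSO); 16hr exposure; CellTiter-Fluor added, 1hr, fluorescence read.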
# [4] = Caspase-3/7 induction in CHO-K1 cells by small molecules, qHTS assay (AID 1346980); also: nearly all actives have a fitted effect of over 15% in size
# How it was run: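 Wild-type cells were seeded at 1,500 per well and settled 5 hr at 37 C, 5% CO2, then exposed to DMSO-dissolved compounds for 17 hr. Caspase-Glo 3/7 reagent was added, and luminescence was read after 30min at room temperature.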
# [5] = Caspase-3/7 induction in HepG2 cells by small molecules, qHTS cell viability counter screen (AID 1346981); also: series mostly up to about 92 µM; nearly all actives have a fitted effect of over 30% in size
# How it was run: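 After a 5-hr attachment period at 37 C and 5% CO2, wild-type HepG2 cells received compounds in DMSO. Sixteen hours later CellTiter-Fluor was dispensed and the fluorescent signal quantified after a further hour.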
# [6] = molecular target: Nuclear receptor subfamily 1 group I member 2 (Homo sapiens) (UniProt O75469); assay: Human pregnane X receptor (PXR) small molecule agonists, qHTS assay (AID 1346982); also: nearly all actives have a fitted effect of over 35% in size; also: potency is read from the fitted curve at half-maximal effect
# How it was run: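 Tox21 qHTS; PXR-Luc HepG2; compounds pinned from DMSO; 24 hr, 37 C; ONE-Glo luciferase detection, 30 min room temperature.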
# [7] = molecular target: Cytochrome P450 2D6 (Homo sapiens) (UniProt P10635); assay: Cytochrome P450 Family 2 Subfamily D Member 6 (CYP2D6) small molecule antagonists: luciferase reporter qHTS assay (AID 1671196); also: nearly all actives have a fitted effect of over 50% in size; also: potency is read from the fitted curve at half-maximal effect; as to activity change, negative = inhibition: series mostly up to about 120 µM
# How it was run: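 Room-temperature luminescent CYP2D6 activity assay: compound preincubated 10 min with enzyme–substrate mix, NADPH-initiated reaction 1 h, detection reagent 20 min before reading.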
# [8] = molecular target: Nuclear receptor subfamily 1 group I member 2 (Rattus norvegicus) (UniProt Q9R1A7); assay: Rat pregnane X receptor (rPXR) activation by small molecules, qHTS assay (AID 1346983); conditions: rPXR luciferase reporter cells, One-Glo luminescence, 24 h; max activation: hits give high values; also: nearly all actives have a fitted effect of over 20% in size
# How it was run: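 Cell-based rPXR luciferase reporter assay, 2,000 cells per well, rested 5hr at 37 C before compound addition in DMSO, then 24 hr at 37 C. One-Glo reagent was added and luminescence read after 30 min at room temperature.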
# [9] = molecular target: Nuclear receptor subfamily 1 group I member 2 (Homo sapiens) (UniProt O75469); assay: CYP3A4 induction through human pregnane X receptor (PXR) by small molecules, qHTS assay (AID 1346984); also: nearly all actives have a fitted effect of over 40% in size
# How it was run: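 Cells (DPX-2; HepG2 with PXR element plus CYP3A4-promoter luciferase) settled 5hr, then were treated 24hr at 37C. A 3hr, 3uM-final Luciferin-IPA step preceded luminescence measurement with One-Glo.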
# [10] = molecular target: Nuclear receptor subfamily 1 group I member 2 (Homo sapiens) (UniProt O75469); assay: Human pregnane X receptor (PXR) activation by small molecules, qHTS assay (AID 1346985); also: nearly all actives have a fitted effect of over 40% in size
# How it was run: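 DPX-2 cells (HepG2 co-transfected with a PXR response element and a CYP3A4-promoter luciferase construct) were seeded at 2,000 per well, rested 5 hr at 37C, then exposed to DMSO-dissolved compounds for 24 hr. Activation was read as luciferase luminescence.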
# Cytochrome P450 2D6 (Homo sapiens), sequence (P10635 whole entry, looked up): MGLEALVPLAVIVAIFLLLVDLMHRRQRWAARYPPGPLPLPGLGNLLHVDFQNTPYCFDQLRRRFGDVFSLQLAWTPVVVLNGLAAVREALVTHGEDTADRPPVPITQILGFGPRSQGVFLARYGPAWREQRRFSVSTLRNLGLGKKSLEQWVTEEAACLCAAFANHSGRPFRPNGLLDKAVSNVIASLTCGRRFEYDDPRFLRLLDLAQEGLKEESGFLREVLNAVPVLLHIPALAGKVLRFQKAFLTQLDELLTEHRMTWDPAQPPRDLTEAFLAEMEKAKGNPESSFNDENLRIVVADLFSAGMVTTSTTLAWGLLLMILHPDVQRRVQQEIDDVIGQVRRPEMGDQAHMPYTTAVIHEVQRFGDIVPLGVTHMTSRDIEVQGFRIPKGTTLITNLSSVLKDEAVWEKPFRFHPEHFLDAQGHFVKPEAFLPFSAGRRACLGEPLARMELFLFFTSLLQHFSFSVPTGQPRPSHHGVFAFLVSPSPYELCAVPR
# Nuclear receptor subfamily 1 group I member 2 (Homo sapiens), sequence (O75469 whole entry, looked up): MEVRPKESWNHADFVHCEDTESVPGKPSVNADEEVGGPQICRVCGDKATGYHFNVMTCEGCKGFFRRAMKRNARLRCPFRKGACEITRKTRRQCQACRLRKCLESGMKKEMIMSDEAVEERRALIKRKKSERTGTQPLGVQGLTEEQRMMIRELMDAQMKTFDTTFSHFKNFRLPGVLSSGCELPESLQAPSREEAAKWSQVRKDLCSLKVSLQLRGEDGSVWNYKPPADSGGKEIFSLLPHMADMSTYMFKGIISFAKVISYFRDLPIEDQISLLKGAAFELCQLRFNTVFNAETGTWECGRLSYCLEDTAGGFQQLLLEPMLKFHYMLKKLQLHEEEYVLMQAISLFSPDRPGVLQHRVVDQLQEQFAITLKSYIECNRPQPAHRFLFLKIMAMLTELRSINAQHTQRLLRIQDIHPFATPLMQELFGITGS
# Nuclear receptor subfamily 1 group I member 2 (Rattus norvegicus), sequence (Q9R1A7 whole entry, looked up): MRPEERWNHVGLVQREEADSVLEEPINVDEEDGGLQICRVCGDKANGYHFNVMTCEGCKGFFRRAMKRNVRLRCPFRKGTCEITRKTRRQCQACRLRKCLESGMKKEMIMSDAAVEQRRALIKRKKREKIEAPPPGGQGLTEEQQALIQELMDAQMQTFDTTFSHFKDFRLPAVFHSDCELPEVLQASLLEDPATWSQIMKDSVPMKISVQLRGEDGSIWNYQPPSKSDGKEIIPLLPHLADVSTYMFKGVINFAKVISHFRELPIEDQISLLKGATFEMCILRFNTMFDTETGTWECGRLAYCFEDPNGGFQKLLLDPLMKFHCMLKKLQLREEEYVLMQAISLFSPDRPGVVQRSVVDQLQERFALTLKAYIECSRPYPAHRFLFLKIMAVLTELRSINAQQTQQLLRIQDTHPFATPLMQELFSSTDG
structure (smiles),measurement,setting,value
COc1ccccc1OCC1CNC(=O)O1 (configuration not stated),Potency,[1],inactive
same,outcome,[2],inactive
same,Potency,[3],inactive
same,outcome,[4],inactive
same,Potency,[5],inactive
same,Potency,[6],inactive
same,Potency,[7],inactive
Cc1nc(C2CCCCC2)c(-c2ccc(S(N)(=O)=O)c(F)c2)o1,Potency,[1],inactive
same,outcome,[2],inactive
same,Potency,[3],inactive
same,outcome,[4],inactive
same,Potency,[5],inactive
same,Potency,[6],21.1 µM (active)
same,Potency,[7],13.8 µM (active)
CCN(C=O)CC,Potency,[1],inactive
same,outcome,[2],inactive
same,Potency,[3],inactive
same,outcome,[4],inactive
same,Potency,[5],inactive
same,Potency,[6],inactive
same,Potency,[7],72.9 µM (active)
CN1C(C)(C)CC(O)CC1(C)C,Potency,[1],inactive
same,outcome,[2],inactive
same,Potency,[3],inactive
same,outcome,[4],inactive
same,Potency,[5],inactive
same,Potency,[6],inactive
same,Potency,[7],inactive
Nc1ccn([C@@H]2O[C@H](CO)[C@@H](O)[C@@H]2O)c(=O)n1,Potency,[1],inactive
same,outcome,[2],inactive
same,Potency,[3],inactive
same,outcome,[4],inactive
same,Potency,[5],inactive
same,Potency,[6],inactive
same,Potency,[7],inactive
CC(C)CC(C)(N)C#N (configuration not stated),Potency,[1],inactive
same,outcome,[2],inactive
same,Potency,[3],inactive
same,outcome,[4],inactive
same,Potency,[5],inactive
same,Potency,[6],inactive
same,Potency,[7],inactive
O=S(=O)(O)c1cccc(S(=O)(=O)O)c1,Potency,[1],inactive
same,outcome,[2],inactive
same,Potency,[3],inactive
same,outcome,[4],inactive
same,Potency,[5],inactive
same,Potency,[6],inactive
same,Potency,[7],inactive
C=COCC1CCC(COC=C)CC1 (configuration not stated),Potency,[1],inactive
same,outcome,[2],inactive
same,Potency,[3],inactive
same,outcome,[4],inactive
same,Potency,[5],inactive
same,Potency,[6],inactive
same,Potency,[7],inactive
c1ccc(Cc2ccccc2)cc1,Potency,[1],inactive
same,outcome,[2],inactive
same,Potency,[3],inactive
same,outcome,[4],inactive
same,Potency,[5],inactive
same,Potency,[6],inactive
same,Potency,[7],inactive
CCCCN1C=CN(C)C1,"activity change, negative = cytotoxicity",[1],-1.91% [at 19 µM]
same,caspase activation,[2],1.6% [at 19 µM]
same,"activity change, negative = cytotoxicity",[3],5.38% [at 19 µM]
same,caspase-3/7 activation,[4],0.127% [at 19 µM]
same,"activity change, negative = cytotoxicity",[5],-0.522% [at 19 µM]
same,activation,[6],3.9% [at 19 µM]
same,"activity change, negative = inhibition",[7],-17.2% [at 23.6 µM]
COCCOCC(OC)OC,Potency,[1],inactive
same,outcome,[2],inactive
same,Potency,[3],inactive
same,outcome,[4],inactive
same,Potency,[5],inactive
same,Potency,[6],inactive
same,Potency,[7],inactive
O=C(O)CCSCCC(=O)O,Potency,[1],inactive
same,outcome,[2],inactive
same,Potency,[3],inactive
same,outcome,[4],inactive
same,Potency,[5],inactive
same,Potency,[6],inactive
same,Potency,[7],inactive
O=C(CO)[C@@H](O)[C@H](O)[C@@H](O)CO,Potency,[1],inactive
same,outcome,[2],inactive
same,Potency,[3],inactive
same,outcome,[4],inactive
same,Potency,[5],inactive
same,Potency,[6],inactive
same,Potency,[7],inactive
CCOC(=O)C(=O)CCCCCCl,Potency,[1],inactive
same,outcome,[2],inactive
same,Potency,[3],inactive
same,outcome,[4],inactive
same,Potency,[5],inactive
same,Potency,[6],inactive
same,Potency,[7],38.9 µM (active)
CCCO[Si](OCCC)(OCCC)OCCC,Potency,[1],inactive
same,outcome,[2],inactive
same,Potency,[3],inactive
same,outcome,[4],inactive
same,Potency,[5],inactive
same,Potency,[6],inactive
same,Potency,[7],inactive
NC(=O)Cc1cccc2ccccc12,Potency,[1],inactive
same,outcome,[2],inactive
same,Potency,[3],inactive
same,outcome,[4],inactive
same,Potency,[5],inactive
same,Potency,[6],inactive
same,Potency,[7],inactive
OCCCCCO,Potency,[1],inactive
same,outcome,[2],inactive
same,Potency,[3],inactive
same,outcome,[4],inactive
same,Potency,[5],inactive
same,Potency,[6],inactive
same,Potency,[7],inactive
CC(COc1ccccc1)NN (configuration not stated),Potency,[1],inactive
same,outcome,[2],inactive
same,Potency,[3],inactive
same,outcome,[4],inactive
same,Potency,[5],inactive
same,Potency,[6],inactive
same,Potency,[7],inactive
COc1c(N2CCNC(C)C2)c(F)cc2c(=O)c(C(=O)O)cn(C3CC3)c12 (configuration not stated),Potency,[1],inactive
same,outcome,[2],inactive
same,Potency,[3],inactive
same,outcome,[4],inactive
same,Potency,[5],inactive
same,Potency,[6],inactive
same,Potency,[7],inactive
CC(C)=CCC/C(C)=C/C#N,Potency,[1],inactive
same,outcome,[2],inactive
same,Potency,[3],inactive
same,outcome,[4],inactive
same,Potency,[5],inactive
same,Potency,[6],inactive
same,Potency,[7],inactive
CC(=O)c1cnccn1,Potency,[1],inactive
same,outcome,[2],inactive
same,Potency,[3],inactive
same,outcome,[4],inactive
same,Potency,[5],inactive
same,Potency,[6],inactive
same,Potency,[7],inactive
c1ccc(CCc2ccccc2)cc1,Potency,[1],inactive
same,outcome,[2],inactive
same,Potency,[3],inactive
same,outcome,[4],inactive
same,Potency,[5],inactive
same,Potency,[6],inactive
same,Potency,[7],inactive
CCC(=O)OCc1ccccc1,Potency,[1],inactive
same,outcome,[2],inactive
same,Potency,[3],inactive
same,outcome,[4],inactive
same,Potency,[5],inactive
same,Potency,[6],inactive
same,Potency,[7],inactive
CCC(C(=O)NC(=O)NC(C)=O)c1ccccc1 (configuration not stated),Potency,[1],inactive
same,outcome,[2],inactive
same,Potency,[3],inactive
same,outcome,[4],inactive
same,Potency,[5],inactive
same,Potency,[6],inactive
same,Potency,[7],inactive
COC(=O)Nc1ccc(Cl)c(Cl)c1,Potency,[1],inactive
same,outcome,[2],inactive
same,Potency,[3],inactive
same,outcome,[4],inactive
same,Potency,[5],inactive
same,Potency,[6],60.8 µM (active)
same,Potency,[7],inactive
CN(C)CCCN(C)CCCN(C)C,Potency,[1],inactive
same,outcome,[2],inactive
same,Potency,[3],inactive
same,outcome,[4],inactive
same,Potency,[5],inactive
same,Potency,[6],inactive
same,Potency,[7],inactive
O=S(=O)(O)c1cccc2ccccc12,Potency,[1],inactive
same,outcome,[2],inactive
same,Potency,[3],inactive
same,outcome,[4],inactive
same,Potency,[5],inactive
same,Potency,[6],inactive
same,Potency,[7],inactive
Cc1ccccc1N=C(N)N=C(N)N,Potency,[1],inactive
same,outcome,[2],inactive
same,Potency,[3],inactive
same,outcome,[4],inactive
same,Potency,[5],inactive
same,Potency,[6],inactive
same,Potency,[7],7.96 µM (active)
O=C(O)Cc1csc(-c2ccc(Cl)cc2)n1,Potency,[1],inactive
same,outcome,[2],inactive
same,Potency,[3],inactive
same,outcome,[4],inactive
same,Potency,[5],inactive
same,max activation,[8],-2.73%
same,Potency,[9],inactive
same,Potency,[10],inactive
same,Potency,[7],inactive
CCCCCCCCCC[N+](C)(C)[O-],Potency,[1],inactive
same,outcome,[2],inactive
same,Potency,[3],inactive
same,outcome,[4],inactive
same,Potency,[5],inactive
same,Potency,[6],inactive
same,Potency,[7],35.6 µM (active)
